Experimental data reported in PubChem BioAssay (NCI).
The panel holds about 79,000 compounds, 15% with a hit somewhere; the sample as a whole holds those more often. Rule as the data show it: active = growth inhibition above about 70%; inactive = the rest.

Key:
[1] = NCI Yeast Anticancer Drug Screen. Data for the rad50 strain (AID 155);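 also: 0% = growth of vehicle-only cultures of the same strain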; conditions: S. cerevisiae rad50 strain growth inhibition; at 50.0 µM; active compounds read high
Outline: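 Genetically altered yeast (DNA repair pathway); compound treatment; growth inhibition vs vehicle ctrl.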

[2] = NCI Yeast Anticancer Drug Screen. Data for the mec2-1 strain (AID 157); conditions: S. cerevisiae mec2-1 strain, at 50.0 µM, active compounds read high
Outline: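 Test agents were screened against the mec2-1 yeast strain, with defined DNA repair or cell cycle alteration. Growth was scored as inhibition against vehicle-only controls.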

[3] = NCI Yeast Anticancer Drug Screen. Data for the sgs1 mgt1 strain (AID 161);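 also: 0% = growth of cultures given vehicle only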; conditions: S. cerevisiae sgs1 mgt1 strain, at 50.0 µM, active compounds read high
Outline: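 Test agents were incubated with a DNA-repair-mutant yeast strain. Growth was then read and compared against vehicle-treated controls.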

[4] = NCI Yeast Anticancer Drug Screen. Data for the cln2 rad14 strain (AID 165);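 also: 0% = growth equal to vehicle treated cultures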; conditions: S. cerevisiae cln2 rad14 strain, at 50.0 µM, active compounds read high
Outline: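 Growth of compound-exposed yeast (cln2 rad14 genotype) measured and expressed as inhibition relative to vehicle.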

[5] = NCI Yeast Anticancer Drug Screen. Data for the bub3 strain (AID 167); conditions: S. cerevisiae bub3 mutant strain, at 50.0 µM, active compounds read high
Outline: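 Yeast carrying a defined mutation is treated with each compound, and growth is compared with that of vehicle-exposed cells to give inhibition.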

[6] = NCI Yeast Anticancer Drug Screen. Data for the mlh1 rad18 strain (AID 175); conditions: S. cerevisiae mlh1 rad18 strain growth inhibition; at 50.0 µM; active compounds read high
Outline: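 In this whole-cell yeast screen, a strain with altered DNA damage repair is challenged with compound, and its growth is measured against matched vehicle-treated controls.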

Measured: growth inhibition

Cc1ccc(S(=O)(=O)N/N=c2/sc3ccccc3n2C)cc1
inactive: [1] -35% | [2] -19.1% | [3] -33.5% | [4] -7.85% | [5] -8.2% | [6] -22.3%

C[C@H]1C(=O)CCC2[C@]3(C)CCC4(CO)[C@@H]5CC(C)(C)C(=O)C[C@]5(C)CC[C@]4(C)C3CC[C@@]21C (some centres undefined)
inactive: [1] -26.5% | [2] -25.6% | [3] -28.1% | [4] 3.35% | [5] -40.9% | [6] 0.4%

COc1cc(=O)[nH]c(-c2ccccc2)c1OC
inactive: [1] -3.55% | [2] 3.95% | [3] 9% | [4] -5.05% | [5] 7.7% | [6] 0.05%

COc1cc2oc3c(C)c(=O)cc4oc(-c5ccccc5)cc(c2c2c1CCC(c1ccccc1)O2)c43 (centres undefined)
inactive: [1] -23.6% | [2] -5.9% | [3] -20.1% | [4] 4.35% | [5] -20.2% | [6] -0.7%

O=[N+]([O-])c1cc2c3c(cccc3c1O)CC2
inactive: [1] -18.1% | [2] -8.9% | [3] -4% | [4] -9.85% | [5] 4.45% | [6] 24%

COC(=O)C(=O)C(C(=O)C(=O)Nc1cccc(OC)c1)c1nc2ccc(Cl)cc2[nH]c1=O (centres undefined)
inactive: [1] 21.1% | [2] -1.2% | [3] -8.25% | [4] -10.2% | [5] -35.1% | [6] -25.6%

O=C(O)C1C(Br)C(Br)C1C(=O)O (centres undefined) (tested in a mixture with another compound)
inactive: [1] 0.25% | [2] -16.6% | [3] -12.2% | [4] -22.2% | [5] -15.3% | [6] -19.3%

CN(C)CCCn1ncc(Sc2cc([N+](=O)[O-])ccc2N)c(Cl)c1=O
inactive: [1] 2.9% | [2] -6.35% | [3] -12.3% | [4] -8.25% | [5] -5.55% | [6] -6.9%

O=[N+]([O-])c1ccc(N=Cc2ccccc2O)cc1
inactive: [1] -19.7% | [2] -8.05% | [3] -23.6% | [4] 4.3% | [5] 8.05% | [6] -6.9%

COCCCC(NC(=O)C(CC(C)C)NC(=O)OCc1ccc(OC)cc1)C(N)=O (centres undefined)
inactive: [1] -12.9% | [2] -21.4% | [3] -22.9% | [4] 4.2% | [5] -12.1% | [6] 4.2%

CN(C)c1ccc(N=Cc2ccc3c(c2)OCO3)cc1
inactive: [1] -6.65% | [2] 6.3% | [3] -15.3% | [4] -18.1% | [5] -6.1% | [6] -0.05%

O=C(O)[C@H](CSSC[C@@H](C(=O)O)N1C(=O)c2ccccc2C1=O)N1C(=O)c2ccccc2C1=O
inactive: [1] 20.3% | [2] -6.4% | [3] -4.85% | [4] 31.4% | [5] 2.8% | [6] -4.4%

O=C(CCCCC(=O)Nc1ccc2[nH]c3ccccc3c(=O)c2c1)Nc1ccc2[nH]c3ccccc3c(=O)c2c1
inactive: [1] 0.35% | [2] 0.25% | [3] -3.1% | [4] -2.5% | [5] -3.45% | [6] 7.75%

COC1CCCC2CC3=C(CCCC3)OC21 (centres undefined)
inactive: [1] -6.45% | [2] 3.5% | [3] 5.1% | [4] -101% | [5] -14% | [6] -13.5%

O=C(O)c1c[nH]c(=O)[nH]c1=O.[Cu+2]
inactive: [1] -23.9% | [2] -13% | [3] -12.4% | [4] -44.5% | [5] -40.8% | [6] -21.2%

CCN(CC)C(=O)c1ccncc1C(=O)c1ccncc1
inactive: [1] -1.2% | [2] -3.55% | [3] -8.4% | [4] -14.3% | [5] -1.95% | [6] -10.1%

Cc1cccc(NC(=O)NC(O)C(Cl)(Cl)Cl)c1 (centres undefined)
inactive: [1] 1.65% | [2] -3.35% | [3] -6.25% | [4] -43% | [5] -16.6% | [6] 0.95%

CC(=O)Nc1cc2ccccc2c(Br)n1
inactive: [1] -14.9% | [2] 6.55% | [3] -4.65% | [4] -13.1% | [5] -9.95% | [6] -6.15%

O=c1c2c(sc3ccccc13)NCN(CCc1ccccc1)C2
inactive: [1] -10.7% | [2] -4.15% | [3] 20.9% | [4] 3.2% | [5] 19.1% | [6] 12.2%

Nc1nnnn1NC(=O)NCCCl
inactive: [1] -43.7% | [2] -38.7% | [3] -35.9% | [4] -18.4% | [5] -27.4% | [6] -26.5%

CC(C)(C)c1ccc(OCCOCCCl)c(Cl)c1
inactive: [1] 17.1% | [2] 15.4% | [3] 14.6% | [4] -19.9% | [5] 8.65% | [6] 15.2%

S=C(Nc1ccc(I)cc1)SCc1ccc2c(c1)OCO2
inactive: [1] 32.5% | [2] 14.4% | [3] 25.5% | [4] 32.2% | [5] -3.65% | [6] 23.8%

C=CCOC(=O)c1c(Cl)c(Cl)c(Cl)c(Cl)c1C(=O)O
inactive: [1] 18.4% | [2] 7.85% | [3] 29.1% | [4] 25.9% | [5] 14.1% | [6] 23.9%

COC(=O)c1cc2c(cc1CC(Cc1ccc3c(c1)CCC3)C(=O)OC)CCC2 (centres undefined)
inactive: [1] 27.9% | [2] 1.25% | [3] -21.6% | [4] -34.1% | [5] 3.95% | [6] -4.65%

COc1ccc2c3c(c(C(=O)O)oc13)CCC2
inactive: [1] 3.85% | [2] -3.05% | [3] -3.8% | [4] -5.8% | [5] -15.3% | [6] 16.8%

CC(=O)OC(C(=O)Nc1nncs1)c1ccccc1 (centres undefined)
inactive: [1] 7.05% | [2] -22.9% | [3] 7.25% | [4] 8.05% | [5] 11.2% | [6] 18.1%

c1ccc2c3c([nH]c2c1)C1(CCCCC1)c1c([nH]c2ccccc12)C31CCCCC1
inactive: [1] -19.6% | [2] 2.2% | [3] -8.9% | [4] 9.9% | [5] -20.4% | [6] -10.9%

CC(C)NC(=O)c1ccccc1S(=O)c1ccccc1C(=O)NC(C)C
inactive: [1] -16.4% | [2] 3.45% | [3] 8.15% | [4] 11.3% | [5] 5.05% | [6] 7.25%

CN1CCN(CN2C(=O)C3C4C=CC(C3C2=O)C2C(=O)N(CN3CCN(C)CC3)C(=O)C42)CC1 (centres undefined)
inactive: [1] 18.1% | [2] 5.95% | [3] 13.5% | [4] -0.85% | [5] 14.6% | [6] 16.9%

COC(=O)CCSc1ccccc1
inactive: [1] 0.55% | [2] -12% | [3] 5.45% | [4] 6.7% | [5] -15.1% | [6] -7.6%

CCCCC(C)C(C)O (centres undefined)
inactive: [1] -28.5% | [2] -62.1% | [3] -24.6% | [4] 11.2% | [5] -33.9% | [6] -0.8%

O=C(OC1COC(n2c(=O)oc3cc([N+](=O)[O-])c([N+](=O)[O-])cc32)C(OC(=O)c2ccccc2)C1OC(=O)c1ccccc1)c1ccccc1 (centres undefined)
inactive: [1] -5.15% | [2] 8.6% | [3] 14.4% | [4] -9.15% | [5] -8.55% | [6] 3.35%

CC(C)OC(=O)CCCCCc1ccccc1
inactive: [1] 6% | [2] -2.7% | [3] -29.1% | [4] 7.85% | [5] 2.1% | [6] -8.4%

CCOC(=O)N1N(C(=O)c2ccccc2)C(=O)CC1(C)C
inactive: [1] -3.15% | [2] 8.2% | [3] 1.5% | [4] -16.1% | [5] -6.8% | [6] -24.2%

CC1C(O)C(c2ccccc2)(c2ccccc2)C(C)CN1C (centres undefined)
inactive: [1] -5.65% | [2] -4.95% | [3] 4.15% | [4] 4.65% | [5] -2.6% | [6] 3.45%

COc1c(O)ccc(/C=N/NC(=S)NCOCCOC(C)=O)c1OC
inactive: [1] 0.85% | [2] -3.8% | [3] 1.7% | [4] 21.9% | [5] 9.95% | [6] -10.6%

O=C(C(=O)N1CCc2ccccc21)c1c[nH]c2ccccc12
inactive: [1] 5.75% | [2] 2% | [3] -11.8% | [4] 3.1% | [5] -2.95% | [6] 12.5%

CCC(C(=O)c1ccccc1)C1(C(=O)OC)NC(=S)NC(=O)C1C#N (centres undefined)
inactive: [1] 3.25% | [2] -2.85% | [3] -2.55% | [4] -17.9% | [5] -8.05% | [6] 4%

CCCCCCCCC1C(CCCCCCCC(=O)N(CC)CCCOCC)C2(Cl)C(Cl)=C(Cl)C1(Cl)C2(Cl)Cl (centres undefined)
inactive: [1] 3.45% | [2] 4.65% | [3] 13.9% | [4] -10.6% | [5] -6.35% | [6] 16.4%
